{"source": "PubChem BioAssay AID504332", "about": "(National Center for Advancing Translational Sciences (NCATS), 2011)", "note": "Hit rate of the full screen: of about 350,000 compounds, about 31,000 (8.9%) were called active. Another 15% or so got no clear call; they are omitted. The sample holds actives, similar compounds and a random draw of the others, so the mix is not that of the screen. Values without a mark were called inactive. The call rests on the fitted dose curve; in most records, active means well fitted inhibition curve with a large enough effect; inconclusive means small, poorly fitted or top-dose-only effect; inactive means no such curve, though single readings can be large or run the other way. On the % scale 0 is the no-effect control and ±100 the full control effect; potency means the concentration at half of the fitted maximal effect.", "data": [{"target": "Histone-lysine N-methyltransferase EHMT2 (Homo sapiens) (UniProt Q96KQ7)", "sequence (Q96KQ7 913-1193 limits assumed)": "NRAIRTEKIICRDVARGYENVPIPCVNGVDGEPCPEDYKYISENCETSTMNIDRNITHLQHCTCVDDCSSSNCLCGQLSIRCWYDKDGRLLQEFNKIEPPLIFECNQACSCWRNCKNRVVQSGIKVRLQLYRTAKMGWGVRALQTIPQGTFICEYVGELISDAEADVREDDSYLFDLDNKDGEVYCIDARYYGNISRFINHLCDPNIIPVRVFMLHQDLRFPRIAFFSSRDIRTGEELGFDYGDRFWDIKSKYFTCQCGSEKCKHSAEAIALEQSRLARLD", "test": "qHTS Assay for Inhibitors of Histone Lysine Methyltransferase G9a; further: nearly all actives have a fitted effect of over 75% in size", "settings": "G9a H3K9 monomethylation, AlphaScreen, 2 h; series mostly up to 59 µM; activity, negative = inhibition: at the top concentration", "text": "Methylated lysines, on the N-terminal tails of histone proteins serve as epigenetic markers to recruit factors that can then modify local chromatin structure to lead to functional consequences. G9a and other members of the SUV39 family of the SET domain-containing superfamily of histone lysine methyltransferases (HMT) have been identified to specifically methylate Lys9 of histone H3 (H3K9). G9a catalyzes the mono- and di-methylation of H3K9 in mammalian euchromatic regions, where the resulting H3K9me2 is indicative of transcriptional repression. […] The inhibition of G9a will result in transcriptional activation and work synergistically with DNA methyltransferase and histone deacetylase inhibitors, to kill cancer cells. This qHTS assay for identification of G9a inhibitors is a chemiluminescence based AlphaScreen (PerkinElmer). Methylation of biotinylated-histone peptide is measured through specific antibody-based detection, in conjunction with streptavidin-coated donor and anti-IgG antibody-coated acceptor beads. The method is particularly well suited for detection of inhibitors acting by the desired histone peptide competitive mechanism and is applicable to testing other HMTs. Although AlphaScreen has significant advantages with its utility in a variety of epigenetic target assays, the primary screening data provided in this deposition should be used with caution due to the prevalence of screening artifacts. An AlphaScreen counterscreen is highly recommended to be run against any putative actives to eliminate non specific artifacts. Alternatively, one can use other AlphaScreen assays in PubChem to filter out promiscuous hits. Quinn et al. A chemiluminescence-based method for identification of histone lysine methyltransferase inhibitors. Mol Biosyst 6(5): 782-8. 2010. PMID: 20567762 [2] Baell,Holloway. New substructure filters for removal of pan assay interference compounds (PAINS) from screening libraries and for their exclusion in bioassays. J Med Chem. 53(7):2719-40. 2010. PMID: 20131845 NIH Molecular Libraries Probe Production Network [MLPCN] NIH Chemical Genomics Center [NCGC] Structural Genomics Consortium (SGC) NIH Grant: 5U54 MH084681-02\nTo each well of a 1,536w plate, 2ul of HMT enzyme (final 20nM) were added, using a nanoliter dispenser. The G9a- and GLP-inhibitor BIX-01294 (CID: 25150857) are used as an intraplate control, with a 16-point titration in duplicate. A Kalypsys pin-tool transferred 23nl of library compound solution in DMSO to each well. Following a 15 min incubation of enzyme with compounds at room temperature, 1ul mixture of b-H3K9 peptide substrate (final 500nM) and SAM cofactor (final 20uM) were added. Reactions were allowed to proceed at room temperature for 2 hours. Methylated b-H3K9 peptide product was detected with 0.5 ug/mL rabbit polyclonal anti-monomethyl histone H3K9 antibody (Abcam Inc., Cambridge, MA) and 20 ug/mL each streptavidin-coated donor and anti-rabbit IgG acceptor AlphaScreen beads. Antibody and beads were added in a 1ul dispense, for a final volume of 4ul, and plates were incubated, protected from the light, for 10 min at room temperature. Microplates were then read on an EnVision multilabel plate reader using the 1,536 plate HTS AlphaScreen aperture (excitation time 80 ms, measurement time 240 ms).", "values": [{"smiles": "COc1ccc(CCNC(=O)CSc2nnc(CNC(=O)c3cccs3)o2)cc1OC", "activity, negative = inhibition": "30% [at 12.7 µM]"}, {"smiles": "Cc1ccc(OCC(=O)N2CCN(S(=O)(=O)c3ccc(Cl)s3)CC2)cc1C", "activity, negative = inhibition": "6.17% [at 2.33 µM]"}, {"smiles": "CC(=O)c1ccc(NS(=O)(=O)c2ccc(-c3cc(C)no3)s2)cc1", "activity, negative = inhibition": "3.66%"}, {"smiles": "CCc1cccc(NC(=O)c2cc(-c3ccccc3)n[nH]2)c1", "activity, negative = inhibition": "-26.5%"}, {"smiles": "CCOc1ccc(NC(=O)Cn2c(=O)n(CCCC(=O)NCc3ccc4c(c3)OCO4)c(=O)c3ccccc32)cc1", "activity, negative = inhibition": "-29.8%"}, {"smiles": "Cn1c(N)c(C(=O)COC(=O)/C=C/c2cccc(C(F)(F)F)c2)c(=O)n(C)c1=O", "activity, negative = inhibition": "28.8% [at 2.33 µM]"}, {"smiles": "O=C(Nc1ccc(S(=O)(=O)N2CCCCC2)cc1)c1cnccn1", "activity, negative = inhibition": "0.273% [at 102 µM]"}, {"smiles": "O=C(Cc1ccc(Cl)cc1)NC(=S)Nc1ccccc1O", "activity, negative = inhibition": "-13.3% [at 102 µM]"}, {"smiles": "CCN(CC(=O)Nc1c(F)cccc1F)C(=O)c1cnc(C)cn1", "activity, negative = inhibition": "9.59% [at 2.33 µM]"}, {"smiles": "Cc1cccc(S(=O)(=O)N2CN(CC3CCCO3)c3nc4ccccc4nc32)c1", "note": "(centres undefined)", "Potency": "50.1 µM (active)"}, {"smiles": "COc1ccccc1N1CC(C(=O)Nc2nnc(SCC(=O)NC(C)C)s2)CC1=O", "note": "(centres undefined)", "activity, negative = inhibition": "14.1% [at 12.7 µM]"}, {"smiles": "CCN(CC(=O)NCc1ccc(Cl)cc1)C(=O)c1c(C)noc1C", "activity, negative = inhibition": "-126% [at 12.7 µM]"}, {"smiles": "CCn1c(=O)c(=O)n(CC)c2cc(N3CCCCC3)c(NC(=O)c3cccc(F)c3)cc21", "activity, negative = inhibition": "-23.6%"}, {"smiles": "N#Cc1ccc(C(=O)OCC(=O)NC(=O)NC2CCCCC2)cc1", "activity, negative = inhibition": "13.4% [at 2.33 µM]"}, {"smiles": "Cc1ccc(-n2ncc3c2CCCC3NC(=O)c2cnccn2)cc1C", "note": "(centres undefined)", "activity, negative = inhibition": "-6.28% [at 0.501 µM]"}, {"smiles": "Cc1cccc(NC(=O)c2nc(S(=O)(=O)Cc3ccccc3)ncc2Cl)c1", "Potency": "39.8 µM (active)"}, {"smiles": "CCN(C(=O)CSc1nnc(C)n2c1cc1occc12)c1ccccc1", "activity, negative = inhibition": "-37.4%"}, {"smiles": "COc1ccc(C(=O)Nc2ccc(C3(C#N)CCCC3)cc2)cc1OC", "activity, negative = inhibition": "5.57% [at 0.501 µM]"}, {"smiles": "COc1ccc(CCNC(=S)N2CCN(S(=O)(=O)c3ccc(F)cc3)CC2)cc1", "activity, negative = inhibition": "-16.1% [at 0.501 µM]"}, {"smiles": "CC(C)N1CCC(=NNc2ccc([N+](=O)[O-])cc2S(=O)(=O)N2CCOCC2)CC1", "Potency": "15.8 µM (active)"}, {"smiles": "CCCOc1ccccc1C(=O)NCCCC(=O)O", "activity, negative = inhibition": "-1.32% [at 102 µM]"}, {"smiles": "O=C(O)c1ccc(Cn2c(SCc3ccc(F)cc3)nc3ccncc32)cc1", "activity, negative = inhibition": "-49.2%"}, {"smiles": "CCC1C(=O)c2ccccc2N(C)C1=O", "note": "(centres undefined)", "activity, negative = inhibition": "11.9%"}, {"smiles": "COC(=O)CNc1nc(Cl)nc(N2CCC(C)CC2)n1", "Potency": "56.2 µM (active)"}, {"smiles": "CC(OC(=O)CCCc1c[nH]c2ccccc12)C(=O)Nc1ccc(S(N)(=O)=O)cc1", "note": "(centres undefined)", "activity, negative = inhibition": "14.8% [at 0.501 µM]"}, {"smiles": "CCc1ccc2ncc(C(=O)c3ccccc3)c(N3CCOCC3)c2c1", "Potency": "56.2 µM (active)"}, {"smiles": "O=C(CCc1ccccc1)NNc1ccc(F)cc1", "Potency": "31.6 µM (active)"}, {"smiles": "Oc1c(C=Nc2cccc3nsnc23)ccc2ccccc12", "Potency": "2.24 µM (active)"}, {"smiles": "COc1ccc(C2=NC3(CCCCC3)N(CC(=O)Nc3ccc(C(C)C)cc3)C2=O)cc1", "activity, negative = inhibition": "1.04%"}, {"smiles": "Cc1cc(C)n2nc(C(=O)N3CCN(Cc4ccc5c(c4)OCO5)CC3)nc2n1", "activity, negative = inhibition": "-7.72% [at 102 µM]"}, {"smiles": "Cc1c(CNC2CCCCC2)c(C(=O)O)c(C)n1Cc1cccc(Cl)c1", "activity, negative = inhibition": "-3.25%"}, {"smiles": "CCOC(=O)c1c(CNCc2ccccc2F)c2sc(C)cc2n1C", "activity, negative = inhibition": "12% [at 12.7 µM]"}, {"smiles": "COc1ccc(Cl)cc1NC(=O)c1oc(C)nc1C", "activity, negative = inhibition": "10.9% [at 12.7 µM]"}, {"smiles": "COc1ccc(Cc2n[nH]c(=S)n2NC(=O)Nc2ccc(C)cc2)cc1", "Potency": "8.91 µM (active)"}, {"smiles": "O=C(CN1CCSCC1)N/N=C/c1ccc(Cl)cc1", "Potency": "11.2 µM (active)"}, {"smiles": "O=C(COC(=O)c1ccccc1F)Nc1cc(S(=O)(=O)N2CCOCC2)ccc1N1CCCC1", "Potency": "35.5 µM (active)"}, {"smiles": "CCOC(=O)N1CCN(Cc2nc(N)nc(Nc3ccc(C)cc3)n2)CC1", "activity, negative = inhibition": "-23.8% [at 2.33 µM]"}, {"smiles": "COc1ccc2cc(C3=CC(=O)C[C@H](c4ccc5c(c4)OCO5)C3)ccc2c1", "activity, negative = inhibition": "7.57% [at 0.501 µM]"}, {"smiles": "Cc1cc(C)cc(NC(=O)Cn2nc(N3CCN(c4ccccc4)CC3)ccc2=O)c1", "activity, negative = inhibition": "-31.5%"}, {"smiles": "Cc1ccsc1-c1cc(C(=O)O)c2c(ccc3ccccc32)n1", "activity, negative = inhibition": "-17.8%"}, {"smiles": "CCc1nn(CCCC(=O)NCc2ccccc2OC)c(=O)c2cc3occc3n12", "activity, negative = inhibition": "9.29%"}, {"smiles": "CCOC(=O)N1CCN(C(=O)c2ccc3c(=O)n(CCc4ccc(OC)c(OC)c4)c(=O)[nH]c3c2)CC1", "activity, negative = inhibition": "-5.11% [at 102 µM]"}, {"smiles": "CCCC(=O)Nc1ncnc2c1ncn2[C@@H]1O[C@@H]2OP(=O)(O)OC[C@H]2[C@H]1OC(=O)CCC", "activity, negative = inhibition": "4.63%"}, {"smiles": "Cc1cc(C)cc(NC(=O)Cc2csc(C)n2)c1", "activity, negative = inhibition": "10.3%"}, {"smiles": "CCN1CCC(N(Cc2ccc(F)cc2)C(=O)Nc2cc(C)ccc2C)CC1", "activity, negative = inhibition": "-29.4%"}, {"smiles": "COc1ccc(NC(=O)CSc2nc(C)cs2)cc1", "activity, negative = inhibition": "9.68% [at 102 µM]"}, {"smiles": "COc1ccccc1NC(=O)CCC(=O)OC(C)C(=O)c1ccccc1", "note": "(centres undefined)", "activity, negative = inhibition": "-6.17% [at 102 µM]"}, {"smiles": "Cc1nn(-c2ccc(N3CCCCC3)nn2)c(C)c1CCC(=O)NCc1ccc(F)cc1", "activity, negative = inhibition": "0.738%"}, {"smiles": "CC(=O)N1CCN(C(=O)c2cc(-c3ccc(C)o3)nc3ccccc23)CC1", "activity, negative = inhibition": "-3.86% [at 0.501 µM]"}]}]}
